# Reference: PubChem BioAssay (EPA / NIEHS)
# Active and inactive are the calls of the source. Rule for the calls: active = hit-call score of the fitted dose curve at least 0.9, where 1 is the maximum; inactive = score below 0.9.
# What was measured:
# [1] = CEETOX_H295R_TESTO: CeeTox H295R High-throughput Steroidogenesis Assay for Testosterone (TESTO) (AID 2283457); conditions: actives raise or lower the signal
# Outline: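 Readout: testosterone quantified by HPLC-MS/MS (C18, ESI positive) after MTBE liquid-liquid extraction of culture medium. Cells were H295R, 48 h chemical exposure per OECD 456 with modifications. Gain or loss of signal fitted relative to DMSO.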
# [2] = read-out: Cytochrome P450 (CYP1A1), CYP1A1 (gene 1543); assay: LTEA_HepaRG_CYP1A1: Life Technologies and Expression Analysis (LTEA) Assay for Cytochrome P450 (CYP1A1) using HepaRG (AID 2283454); conditions: mRNA level, 48 h; actives raise or lower the signal
# Outline: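 qRT-PCR read-out: CYP1A1 transcript normalized to three housekeeping genes, fitted bidirectionally against 0.5% DMSO vehicle baseline. Human HepaRG cells, 48 h chemical exposure, 8-point half-log series topping at 100 uM.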
# [3] = read-out: CFLAR gene, CFLAR (gene 8837); assay: LTEA_HepaRG_CFLAR: Life Technologies and Expression Analysis (LTEA) Assay for CFLAR gene using HepaRG (AID 2283455); conditions: mRNA level, 48 h; actives raise or lower the signal
# Outline: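 HepaRG cells were plated for 48 h, switched to serum-free induction medium, then exposed in duplicate for 48 h to 8 concentrations (top 100 uM, half-log steps, 0.5% DMSO). CFLAR mRNA was measured by qRT-PCR, normalized to ACTB, GAPDH and POLR2A.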
# [4] = read-out: Forkhead box O1 (FOXO1), FOXO1 (gene 2308); assay: LTEA_HepaRG_FOXO1: Life Technologies and Expression Analysis (LTEA) Assay for Forkhead box O1 (FOXO1) using HepaRG (AID 2283456); conditions: mRNA level, 48 h; actives raise or lower the signal
# Outline: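 Differentiated human HepaRG cells in serum-free induction medium were exposed in duplicate for 48 h to eight half-log concentrations (top 100 uM, 0.5% DMSO). FOXO1 mRNA was measured by TaqMan qRT-PCR, normalised to ACTB, GAPDH and POLR2A, and fitted bidirectionally against DMSO.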
# [5] = read-out: growth arrest and DNA damage 45 (GADD45A), GADD45A (gene 1647); assay: LTEA_HepaRG_GADD45A: Life Technologies and Expression Analysis (LTEA) Assay for growth arrest and DNA damage 45 (GADD45A) using HepaRG (AID 2283458); conditions: mRNA level, 48 h; actives raise or lower the signal
# Outline: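 Differentiated HepaRG cells exposed 48 h in serum-free induction medium to 8 concentrations, top 100 uM in half-log steps, 0.5% DMSO. GADD45A mRNA quantified by qRT-PCR, normalized to ACTB, GAPDH and POLR2A; bidirectional fit versus DMSO.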
# [6] = read-out: Forkhead box O3 (FOXO3), FOXO3 (gene 2309); assay: LTEA_HepaRG_FOXO3: Life Technologies and Expression Analysis (LTEA) Assay for Forkhead box O3 (FOXO3) using HepaRG (AID 2283459); conditions: mRNA level, 48 h; actives raise or lower the signal
# Outline: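 Differentiated human HepaRG cells in serum-free induction medium were exposed in duplicate for 48 h to eight half-log concentrations up to 100 uM in 0.5% DMSO. FOXO3 mRNA was quantified by qRT-PCR, normalized to ACTB, GAPDH and POLR2A, with bidirectional fitting versus DMSO.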
# [7] = read-out: ABC Transporter (ABCB1), ABCB1 (gene 5243); assay: LTEA_HepaRG_ABCB1: Life Technologies and Expression Analysis (LTEA) Assay for ABC Transporter (ABCB1) using HepaRG (AID 2283460); conditions: mRNA level, 48 h; actives raise or lower the signal
# Outline: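 Differentiated human HepaRG cells, plated 48 h then switched to serum-free induction medium, were exposed in duplicate to eight half-log concentrations up to 100 uM in 0.5% DMSO for 48 h. ABCB1 mRNA was measured by TaqMan qRT-PCR, normalized to ACTB/GAPDH/POLR2A.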
# [8] = read-out: growth arrest and DNA damage 45 (GADD45B), GADD45B (gene 4616); assay: LTEA_HepaRG_GADD45B: Life Technologies and Expression Analysis (LTEA) Assay for growth arrest and DNA damage 45 (GADD45B) using HepaRG (AID 2283461); conditions: mRNA level, 48 h; actives raise or lower the signal
# Outline: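 qRT-PCR read-out (Fluidigm TaqMan, housekeeping-normalized) of mRNA change in human HepaRG cells after 48 h chemical exposure; 8-point curve, top 100 uM, half-log steps, 0.5% DMSO vehicle; gain or loss fitted relative to DMSO baseline.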
# [9] = read-out: ABC Transporter (ABCC3), ABCC3 (gene 8714); assay: LTEA_HepaRG_ABCC3: Life Technologies and Expression Analysis (LTEA) Assay for ABC Transporter (ABCC3) using HepaRG (AID 2283462); conditions: mRNA level, 48 h; actives raise or lower the signal
# Outline: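 qRT-PCR read-out of ABCC3 transcript, normalized to three housekeeping genes (ACTB, GAPDH, POLR2A), after 48 h chemical exposure of human HepaRG cells. Eight half-log concentrations, highest 100 uM, in 0.5% DMSO; gain or loss fitted relative to DMSO baseline.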
# [10] = read-out: ABC Transporter (ABCB11), ABCB11 (gene 8647); assay: LTEA_HepaRG_ABCB11: Life Technologies and Expression Analysis (LTEA) Assay for ABC Transporter (ABCB11) using HepaRG (AID 2283463); conditions: mRNA level, 48 h; actives raise or lower the signal
# Outline: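 Differentiated human HepaRG cells were exposed for 48 h in serum-free induction medium to eight half-log concentrations up to 100 uM in 0.5% DMSO. ABCB11 mRNA was quantified by qRT-PCR, normalized to ACTB, GAPDH and POLR2A, and fitted bidirectionally versus DMSO.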
# [11] = read-out: ABC Transporter (ABCC2), ABCC2 (gene 1244); assay: LTEA_HepaRG_ABCC2: Life Technologies and Expression Analysis (LTEA) Assay for ABC Transporter (ABCC2) using HepaRG (AID 2283464); conditions: mRNA level, 48 h; actives raise or lower the signal
# Outline: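 qRT-PCR (TaqMan, Fluidigm array) read-out of ABCC2 mRNA, normalized to three housekeeping genes. Differentiated HepaRG cells were treated 48 h in serum-free induction medium with 8-point half-log series from 100 uM in 0.5% DMSO; curves fitted bidirectionally relative to DMSO.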
# [12] = read-out: Broad substrate specificity ATP-binding cassette transporter ABCG2 (Homo sapiens) (UniProt Q9UNQ0); assay: LTEA_HepaRG_ABCG2: Life Technologies and Expression Analysis (LTEA) Assay for ABC Transporter (ABCG2) using HepaRG (AID 2283465); conditions: mRNA level, 48 h; actives raise or lower the signal
# Outline: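 Differentiated HepaRG cells in serum-free induction medium were exposed for 48 h, in duplicate, to eight half-log concentrations up to 100 uM in 0.5% DMSO. ABCG2 mRNA was measured by TaqMan qRT-PCR, normalized to ACTB, GAPDH and POLR2A, and fitted bidirectionally versus DMSO.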
# [13] = read-out: ATP-citrate lyase (ACLY), ACLY (gene 47); assay: LTEA_HepaRG_ACLY: Life Technologies and Expression Analysis (LTEA) Assay for ATP-citrate lyase (ACLY) using HepaRG (AID 2283466); conditions: mRNA level, 48 h; actives raise or lower the signal
# Outline: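 Differentiated human HepaRG cells in serum-free induction medium exposed 48 h, in duplicate, to eight half-log concentrations from 100 uM top in 0.5% DMSO; ACLY mRNA measured by qRT-PCR, normalized to ACTB, GAPDH, POLR2A, fitted bidirectionally versus DMSO.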
# [14] = read-out: Peroxisomal acyl-coenzyme A oxidase 1 (ACOX1) gene, ACOX1 (gene 51); assay: LTEA_HepaRG_ACOX1: Life Technologies and Expression Analysis (LTEA) Assay for Peroxisomal acyl-coenzyme A oxidase 1 (ACOX1) gene using HepaRG (AID 2283467); conditions: mRNA level, 48 h; actives raise or lower the signal
# Outline: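 Differentiated human HepaRG cells were exposed in duplicate for 48 h in serum-free induction medium to eight half-log concentrations up to 100 uM in 0.5% DMSO. ACOX1 mRNA was then quantified by TaqMan qRT-PCR, normalized to ACTB, GAPDH and POLR2A.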
# [15] = read-out: Alkaline Phosphatase, Placental (ALPP) gene, ALPP (gene 250); assay: LTEA_HepaRG_ALPP: Life Technologies and Expression Analysis (LTEA) Assay for Alkaline Phosphatase, Placental (ALPP) gene using HepaRG (AID 2283468); conditions: mRNA level, 48 h; actives raise or lower the signal
# Outline: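 qRT-PCR readout of ALPP mRNA (Fluidigm TaqMan), normalized to ACTB/GAPDH/POLR2A, after 48 h chemical exposure of HepaRG cells; 8-point half-log series, top 100 uM, 0.5% DMSO vehicle. Bidirectional curve fit versus DMSO baseline.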
# [16] = read-out: Bcl-2 (BAD) gene, BAD (gene 572); assay: LTEA_HepaRG_BAD: Life Technologies and Expression Analysis (LTEA) Assay for Bcl-2 (BAD) gene using HepaRG (AID 2283469); conditions: mRNA level, 48 h; actives raise or lower the signal
# Outline: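 Differentiated human HepaRG cells in serum-free induction medium were exposed in duplicate for 48 h to eight concentrations (top 100 uM, half-log steps, 0.5% DMSO). BAD mRNA was quantified by qRT-PCR normalised to ACTB, GAPDH and POLR2A, with bidirectional fitting versus DMSO.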
# [17] = read-out: Bcl-2 (BAX) gene, BAX (gene 581); assay: LTEA_HepaRG_BAX: Life Technologies and Expression Analysis (LTEA) Assay for Bcl-2 (BAX) gene using HepaRG (AID 2283470); conditions: mRNA level, 48 h; actives raise or lower the signal
# Outline: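 Differentiated HepaRG cells exposed 48 h in serum-free induction medium, eight half-log concentrations from 100 uM, in duplicate, 0.5% DMSO vehicle. BAX mRNA by TaqMan qRT-PCR, normalised to ACTB, GAPDH and POLR2A.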
# [18] = read-out: adenosine kinase (ADK) gene, ADK (gene 132); assay: LTEA_HepaRG_ADK: Life Technologies and Expression Analysis (LTEA) Assay for adenosine kinase (ADK) gene using HepaRG (AID 2283471); conditions: mRNA level, 48 h; actives raise or lower the signal
# Outline: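 Read-out is ADK transcript level measured by qRT-PCR and normalised to three housekeeping genes. Cells are human HepaRG, dosed for 48 h at up to 100 uM in 0.5% DMSO. Gain or loss of signal is fitted against DMSO controls.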
# [19] = read-out: Alpha-fetoprotein (AFP) gene, AFP (gene 174); assay: LTEA_HepaRG_AFP: Life Technologies and Expression Analysis (LTEA) Assay for Alpha-fetoprotein (AFP) gene using HepaRG (AID 2283472); conditions: mRNA level, 48 h; actives raise or lower the signal
# Outline: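 Differentiated human HepaRG cells exposed 48 h in serum-free induction medium, 8-point half-log series from 100 uM in 0.5% DMSO, duplicate. AFP mRNA by qRT-PCR, normalized to ACTB, GAPDH, POLR2A; bidirectional fit vs DMSO.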
# BCL2L11 (gene 10018) = assay: LTEA_HepaRG_BCL2L11: Life Technologies and Expression Analysis (LTEA) Assay for Bcl-2 (BCL2L11) gene using HepaRG (AID 2283473); conditions: mRNA level, 48 h; actives raise or lower the signal
# Outline: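 HepaRG, 48 h exposure, 8-pt half-log series from 100 uM in 0.5% DMSO, duplicates; qRT-PCR (Fluidigm TaqMan) for BCL2L11, housekeeping-normalized; bidirectional curve fit relative to DMSO baseline.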
# Chain of Broad substrate specificity ATP-binding cassette transporter ABCG2 (Homo sapiens) (Q9UNQ0 whole entry, looked up): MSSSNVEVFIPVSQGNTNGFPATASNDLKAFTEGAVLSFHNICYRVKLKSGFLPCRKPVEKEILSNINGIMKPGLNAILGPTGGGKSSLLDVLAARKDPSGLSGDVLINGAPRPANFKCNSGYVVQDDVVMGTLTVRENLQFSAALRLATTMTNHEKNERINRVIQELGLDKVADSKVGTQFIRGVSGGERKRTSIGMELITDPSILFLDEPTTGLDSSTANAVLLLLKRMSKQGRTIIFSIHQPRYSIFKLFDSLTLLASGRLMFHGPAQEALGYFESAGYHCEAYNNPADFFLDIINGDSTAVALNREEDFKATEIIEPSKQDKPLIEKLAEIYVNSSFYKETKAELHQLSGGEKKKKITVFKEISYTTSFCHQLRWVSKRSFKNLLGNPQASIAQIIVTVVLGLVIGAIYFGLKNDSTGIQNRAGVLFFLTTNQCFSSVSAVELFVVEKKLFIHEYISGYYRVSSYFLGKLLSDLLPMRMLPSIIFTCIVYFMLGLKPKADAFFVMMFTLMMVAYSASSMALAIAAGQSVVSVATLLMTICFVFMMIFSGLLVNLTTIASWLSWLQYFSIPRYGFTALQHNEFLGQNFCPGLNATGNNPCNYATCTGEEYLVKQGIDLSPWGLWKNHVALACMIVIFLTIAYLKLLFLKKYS
Structure (SMILES),outcome [1],AC50 [2],outcome [3],outcome [4],outcome [5],outcome [6],outcome [7],outcome [8],outcome [9],outcome [10],outcome [11],outcome [12],outcome [13],outcome [14],outcome [15],outcome [16],outcome [17],outcome [18],outcome [19],outcome (BCL2L11 (gene 10018))
C=CC(=O)OCCCCCCOC(=O)C=C,inactive,,,,,,,,,,,,,,,,,,,
Cc1ccc([N+](=O)[O-])cc1N,,25 µM (active),inactive,inactive,inactive,inactive,inactive,inactive,inactive,inactive,inactive,inactive,inactive,inactive,inactive,inactive,inactive,inactive,inactive,inactive
CCOC(=O)C1=NN(c2ccc(Cl)cc2Cl)C(C)(C(=O)OCC)C1 (stereo not given),inactive,,,,,,,,,,,,,,,,,,,
Nc1ccc(C(=O)O)cc1,,77 µM (active),inactive,inactive,inactive,inactive,inactive,inactive,inactive,inactive,inactive,inactive,inactive,inactive,inactive,inactive,inactive,inactive,inactive,inactive
COc1ccc(C(=O)c2ccccc2)c(O)c1,inactive,,,,,,,,,,,,,,,,,,,
C1CNCCN1,,73.1 µM (active),inactive,inactive,inactive,inactive,inactive,inactive,inactive,inactive,inactive,inactive,inactive,inactive,inactive,inactive,inactive,inactive,inactive,inactive
